Measurements taken from ChEMBL document CHEMBL3988442, “University of Dundee, Small-Polar-MMV Screening Library” (2021).
For part of these data: Measured potencies and affinities stand elsewhere.

Experiments:
[1] = molecular target: Protein translocase subunit SecA (Escherichia coli (strain K12)) (UniProt P10408); test: Assay to Identify E. coli SecA ATPase Inhibitors; type: functional; design: scale not given: direction of the effect not stated beside the values; conditions: 30 µM
[2] = molecular target: T1, Ubiquitin-activating enzyme e1, putative (Leishmania donovani (strain BPK282A1)) (UniProt E9BSI1); test: Leishmania donovani Ubiquitin Activating Enzyme (LdE1); type: functional; design: scale not given: direction of the effect not stated beside the values; conditions: 30 µM
T1 sequence (whole entry): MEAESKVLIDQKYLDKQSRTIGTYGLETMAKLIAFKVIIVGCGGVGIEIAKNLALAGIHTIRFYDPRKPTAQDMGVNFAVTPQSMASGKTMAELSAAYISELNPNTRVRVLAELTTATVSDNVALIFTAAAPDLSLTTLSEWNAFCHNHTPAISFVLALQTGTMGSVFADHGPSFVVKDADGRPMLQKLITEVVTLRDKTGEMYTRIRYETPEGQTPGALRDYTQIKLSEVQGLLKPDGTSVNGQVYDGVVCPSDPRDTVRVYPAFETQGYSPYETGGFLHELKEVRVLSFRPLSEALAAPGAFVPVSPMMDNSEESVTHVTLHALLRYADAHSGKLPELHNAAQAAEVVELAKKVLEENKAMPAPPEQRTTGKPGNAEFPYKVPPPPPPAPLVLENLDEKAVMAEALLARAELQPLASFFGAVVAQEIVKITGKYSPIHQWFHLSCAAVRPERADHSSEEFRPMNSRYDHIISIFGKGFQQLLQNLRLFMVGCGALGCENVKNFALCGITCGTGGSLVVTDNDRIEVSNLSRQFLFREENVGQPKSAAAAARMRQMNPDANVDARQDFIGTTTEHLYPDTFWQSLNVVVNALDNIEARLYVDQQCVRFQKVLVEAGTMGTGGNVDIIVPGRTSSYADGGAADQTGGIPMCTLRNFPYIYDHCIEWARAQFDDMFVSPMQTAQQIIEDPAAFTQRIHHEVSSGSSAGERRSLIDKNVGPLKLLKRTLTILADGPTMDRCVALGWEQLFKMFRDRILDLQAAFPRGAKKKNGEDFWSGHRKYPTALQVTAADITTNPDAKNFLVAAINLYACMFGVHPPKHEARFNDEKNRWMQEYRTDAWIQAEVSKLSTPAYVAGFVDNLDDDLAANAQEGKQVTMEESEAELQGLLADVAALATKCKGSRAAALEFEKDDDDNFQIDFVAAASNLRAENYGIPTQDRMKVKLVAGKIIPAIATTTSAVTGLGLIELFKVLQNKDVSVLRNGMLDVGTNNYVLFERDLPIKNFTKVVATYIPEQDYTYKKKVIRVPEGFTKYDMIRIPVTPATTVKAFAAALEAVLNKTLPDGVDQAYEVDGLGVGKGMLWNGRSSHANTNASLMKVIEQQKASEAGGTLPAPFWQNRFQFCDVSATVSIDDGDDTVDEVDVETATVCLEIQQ

[3] = molecular target: AMP-activated protein kinase, AMPK (Homo sapiens) (UniProt P54646+O43741+P54619+Q9UGJ0+Q9Y478+Q13131+Q9UGI9); test: AMP-dependent Kinase enzyme assay. An in vitro enzyme assay that detects ADP turnover that is directly proportional to AMPK activity. This uses naive AMPK that is activated during the assay with MK-8722; type: functional; design: scale not given: direction of the effect not stated beside the values; conditions: 30 µM
[4] = molecular target: Sialic acid-binding Ig-like lectin 9 (Homo sapiens) (UniProt Q9Y336); test: Hs-Siglec9 ALPHAscreen SOP 20170721; design: scale not given: direction of the effect not stated beside the values; conditions: 10 µM
Trypanosoma cruzi = test: Trypanosoma cruzi phosphomannomutase and mannose-1-phosphate guanylyltransferase assay; type: functional; design: scale not given: direction of the effect not stated beside the values; conditions: 10 µM
[5] = molecular target: T2, Arginase-2, mitochondrial (Homo sapiens) (UniProt P78540); test: in vitro enzyme assay to detect the production of urea directly proportional to the activity of Arginase II; type: functional; design: scale not given: in the data most compounds retested in dose-response had high values
T2 sequence (whole entry): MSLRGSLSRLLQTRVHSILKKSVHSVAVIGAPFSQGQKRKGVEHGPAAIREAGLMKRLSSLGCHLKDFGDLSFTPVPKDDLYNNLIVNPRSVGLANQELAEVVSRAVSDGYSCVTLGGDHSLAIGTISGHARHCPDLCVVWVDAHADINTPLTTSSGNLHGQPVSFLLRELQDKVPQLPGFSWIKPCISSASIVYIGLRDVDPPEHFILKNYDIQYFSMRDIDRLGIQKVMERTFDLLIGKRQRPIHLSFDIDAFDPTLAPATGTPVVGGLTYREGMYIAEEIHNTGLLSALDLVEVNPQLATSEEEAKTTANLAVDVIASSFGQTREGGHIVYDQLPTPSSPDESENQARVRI

[6] = molecular target: T3, Proteasome subunit beta (Trypanosoma cruzi) (UniProt O96673); test: Trypanosoma cruzi proteasome chymotrypsin-like activity (TcProtChymo) assay.; type: functional; design: scale not given: in the data most compounds retested in dose-response had high values; conditions: 9.37 µM
T3 sequence (whole entry): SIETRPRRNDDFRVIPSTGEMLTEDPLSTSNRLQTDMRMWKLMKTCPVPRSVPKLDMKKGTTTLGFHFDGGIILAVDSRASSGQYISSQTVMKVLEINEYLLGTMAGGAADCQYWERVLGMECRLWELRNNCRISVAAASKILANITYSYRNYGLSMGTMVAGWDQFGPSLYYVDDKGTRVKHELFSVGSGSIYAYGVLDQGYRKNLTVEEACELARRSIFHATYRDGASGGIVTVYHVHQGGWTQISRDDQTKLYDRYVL

Homo sapiens = organism: Homo sapiens; test: To identify inhibition of the IFN signalling (Jak-Stat) pathway via expression of an eGFP reporter gene under the control of an IFN-stimulated response element (ISRE) containing MxA promoter.; type: functional; design: scale not given: direction of the effect not stated beside the values; conditions: 30 µM
[7] = molecular target: T4, Tyrosyl-tRNA synthetase, putative (Trypanosoma cruzi (strain CL Brener)) (UniProt Q4DSP6); test: Trypanosoma cruzi tyrosyl tRNA synthetase (TcYRS) _High Tyrosine SOP; type: functional; design: scale not given: in the data most compounds retested in dose-response had high values; conditions: 30 µM
T4 sequence (whole entry): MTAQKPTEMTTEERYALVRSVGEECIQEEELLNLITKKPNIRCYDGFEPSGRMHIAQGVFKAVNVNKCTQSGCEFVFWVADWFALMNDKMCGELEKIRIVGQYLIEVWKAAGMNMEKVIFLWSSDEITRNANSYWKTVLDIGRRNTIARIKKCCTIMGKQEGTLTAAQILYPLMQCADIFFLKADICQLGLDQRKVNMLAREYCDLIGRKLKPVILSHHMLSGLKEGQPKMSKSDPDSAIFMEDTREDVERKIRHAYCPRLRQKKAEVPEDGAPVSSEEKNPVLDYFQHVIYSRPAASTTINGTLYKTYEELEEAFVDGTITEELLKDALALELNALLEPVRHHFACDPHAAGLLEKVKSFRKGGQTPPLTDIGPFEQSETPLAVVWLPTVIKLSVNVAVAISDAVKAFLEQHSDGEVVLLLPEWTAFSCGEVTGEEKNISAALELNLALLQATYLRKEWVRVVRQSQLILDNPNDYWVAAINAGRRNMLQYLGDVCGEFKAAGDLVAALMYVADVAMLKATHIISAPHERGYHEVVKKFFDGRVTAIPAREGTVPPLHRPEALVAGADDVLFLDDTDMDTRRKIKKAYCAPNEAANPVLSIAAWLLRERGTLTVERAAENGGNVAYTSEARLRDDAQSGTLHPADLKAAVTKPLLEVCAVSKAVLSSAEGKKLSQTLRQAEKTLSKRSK

[8] = molecular target: T4, Tyrosyl-tRNA synthetase, putative (Trypanosoma cruzi (strain CL Brener)); test: Trypanosoma cruzi tyrosyl tRNA synthetase (TcYRS) SOP; type: functional; design: scale not given: direction of the effect not stated beside the values; conditions: 30 µM
[9] = molecular target: Chromo domain-containing protein 1 (Saccharomyces cerevisiae (strain ATCC 204508 / S288c) (Baker's yeast)) (UniProt P32657); test: ScCHD-1 Enzyme Inhibition Assay; type: functional; design: scale not given: in the data most compounds retested in dose-response had high values; conditions: 30 µM
[10] = molecular target: T5, Methionyl-tRNA synthetase, putative (Leishmania donovani (strain BPK282A1)) (UniProt E9BF75); test: Leishmania donovani Methionine tRNA synthetase (LdMetRS):v7. Dose response assay; type: functional; design: conc 80 nM, time 150 minutes
T5 sequence (whole entry): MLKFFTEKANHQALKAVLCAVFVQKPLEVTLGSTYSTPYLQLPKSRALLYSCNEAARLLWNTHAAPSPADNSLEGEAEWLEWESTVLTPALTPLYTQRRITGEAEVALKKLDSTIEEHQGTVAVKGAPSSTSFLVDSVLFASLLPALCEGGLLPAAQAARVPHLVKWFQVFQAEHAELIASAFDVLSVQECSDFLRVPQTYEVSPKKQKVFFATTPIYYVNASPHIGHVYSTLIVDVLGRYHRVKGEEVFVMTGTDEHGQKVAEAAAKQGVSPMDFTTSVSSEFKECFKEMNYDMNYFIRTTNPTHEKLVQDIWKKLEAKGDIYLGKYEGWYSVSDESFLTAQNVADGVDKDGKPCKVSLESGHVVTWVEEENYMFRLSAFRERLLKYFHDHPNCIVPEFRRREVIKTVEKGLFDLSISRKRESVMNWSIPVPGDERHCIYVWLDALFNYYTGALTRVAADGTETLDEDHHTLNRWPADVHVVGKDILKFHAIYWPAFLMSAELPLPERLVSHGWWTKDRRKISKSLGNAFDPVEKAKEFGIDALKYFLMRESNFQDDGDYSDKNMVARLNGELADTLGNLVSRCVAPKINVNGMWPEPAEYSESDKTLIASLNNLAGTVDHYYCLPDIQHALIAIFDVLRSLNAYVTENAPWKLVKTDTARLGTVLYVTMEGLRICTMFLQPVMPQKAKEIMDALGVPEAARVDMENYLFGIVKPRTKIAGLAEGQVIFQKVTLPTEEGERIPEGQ

Chain of Protein translocase subunit SecA (Escherichia coli (strain K12)) (P10408 whole entry): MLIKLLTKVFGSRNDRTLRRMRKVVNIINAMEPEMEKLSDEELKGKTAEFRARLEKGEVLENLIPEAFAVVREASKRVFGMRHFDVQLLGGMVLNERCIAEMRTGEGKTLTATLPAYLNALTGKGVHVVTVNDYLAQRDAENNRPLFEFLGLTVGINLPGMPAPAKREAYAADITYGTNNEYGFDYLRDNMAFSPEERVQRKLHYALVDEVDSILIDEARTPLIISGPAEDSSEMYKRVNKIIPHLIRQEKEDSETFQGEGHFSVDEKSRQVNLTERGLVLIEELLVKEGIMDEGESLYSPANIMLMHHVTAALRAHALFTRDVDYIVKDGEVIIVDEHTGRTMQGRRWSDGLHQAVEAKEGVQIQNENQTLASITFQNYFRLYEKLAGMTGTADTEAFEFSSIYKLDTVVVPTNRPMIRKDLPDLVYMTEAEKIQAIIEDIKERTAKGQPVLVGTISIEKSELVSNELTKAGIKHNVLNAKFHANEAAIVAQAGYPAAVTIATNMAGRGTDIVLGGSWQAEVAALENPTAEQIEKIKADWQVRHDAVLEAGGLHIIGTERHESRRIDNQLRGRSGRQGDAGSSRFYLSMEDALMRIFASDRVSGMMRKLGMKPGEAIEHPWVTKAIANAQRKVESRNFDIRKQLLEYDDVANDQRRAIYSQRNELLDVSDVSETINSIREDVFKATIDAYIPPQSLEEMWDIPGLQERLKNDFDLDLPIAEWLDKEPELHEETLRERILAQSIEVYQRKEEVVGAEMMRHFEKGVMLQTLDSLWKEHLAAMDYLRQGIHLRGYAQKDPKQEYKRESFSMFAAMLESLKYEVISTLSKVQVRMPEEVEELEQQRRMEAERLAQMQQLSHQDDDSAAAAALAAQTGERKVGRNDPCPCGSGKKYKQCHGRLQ
Chain of Sialic acid-binding Ig-like lectin 9 (Homo sapiens) (Q9Y336 whole entry): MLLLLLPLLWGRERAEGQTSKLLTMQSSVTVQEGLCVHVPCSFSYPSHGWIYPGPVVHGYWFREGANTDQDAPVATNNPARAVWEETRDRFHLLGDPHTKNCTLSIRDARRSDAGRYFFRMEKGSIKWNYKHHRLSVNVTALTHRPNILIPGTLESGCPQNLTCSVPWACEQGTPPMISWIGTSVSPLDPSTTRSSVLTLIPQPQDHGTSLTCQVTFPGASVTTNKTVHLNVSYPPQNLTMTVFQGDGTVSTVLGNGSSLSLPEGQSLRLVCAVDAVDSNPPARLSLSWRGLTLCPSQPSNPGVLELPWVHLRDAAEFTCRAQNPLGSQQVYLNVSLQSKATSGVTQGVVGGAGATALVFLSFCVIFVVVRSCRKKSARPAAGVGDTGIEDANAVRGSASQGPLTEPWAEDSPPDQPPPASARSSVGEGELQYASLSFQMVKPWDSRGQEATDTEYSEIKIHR
Chain of Chromo domain-containing protein 1 (Saccharomyces cerevisiae (strain ATCC 204508 / S288c) (Baker's yeast)) (P32657 whole entry, the tested form may be a part): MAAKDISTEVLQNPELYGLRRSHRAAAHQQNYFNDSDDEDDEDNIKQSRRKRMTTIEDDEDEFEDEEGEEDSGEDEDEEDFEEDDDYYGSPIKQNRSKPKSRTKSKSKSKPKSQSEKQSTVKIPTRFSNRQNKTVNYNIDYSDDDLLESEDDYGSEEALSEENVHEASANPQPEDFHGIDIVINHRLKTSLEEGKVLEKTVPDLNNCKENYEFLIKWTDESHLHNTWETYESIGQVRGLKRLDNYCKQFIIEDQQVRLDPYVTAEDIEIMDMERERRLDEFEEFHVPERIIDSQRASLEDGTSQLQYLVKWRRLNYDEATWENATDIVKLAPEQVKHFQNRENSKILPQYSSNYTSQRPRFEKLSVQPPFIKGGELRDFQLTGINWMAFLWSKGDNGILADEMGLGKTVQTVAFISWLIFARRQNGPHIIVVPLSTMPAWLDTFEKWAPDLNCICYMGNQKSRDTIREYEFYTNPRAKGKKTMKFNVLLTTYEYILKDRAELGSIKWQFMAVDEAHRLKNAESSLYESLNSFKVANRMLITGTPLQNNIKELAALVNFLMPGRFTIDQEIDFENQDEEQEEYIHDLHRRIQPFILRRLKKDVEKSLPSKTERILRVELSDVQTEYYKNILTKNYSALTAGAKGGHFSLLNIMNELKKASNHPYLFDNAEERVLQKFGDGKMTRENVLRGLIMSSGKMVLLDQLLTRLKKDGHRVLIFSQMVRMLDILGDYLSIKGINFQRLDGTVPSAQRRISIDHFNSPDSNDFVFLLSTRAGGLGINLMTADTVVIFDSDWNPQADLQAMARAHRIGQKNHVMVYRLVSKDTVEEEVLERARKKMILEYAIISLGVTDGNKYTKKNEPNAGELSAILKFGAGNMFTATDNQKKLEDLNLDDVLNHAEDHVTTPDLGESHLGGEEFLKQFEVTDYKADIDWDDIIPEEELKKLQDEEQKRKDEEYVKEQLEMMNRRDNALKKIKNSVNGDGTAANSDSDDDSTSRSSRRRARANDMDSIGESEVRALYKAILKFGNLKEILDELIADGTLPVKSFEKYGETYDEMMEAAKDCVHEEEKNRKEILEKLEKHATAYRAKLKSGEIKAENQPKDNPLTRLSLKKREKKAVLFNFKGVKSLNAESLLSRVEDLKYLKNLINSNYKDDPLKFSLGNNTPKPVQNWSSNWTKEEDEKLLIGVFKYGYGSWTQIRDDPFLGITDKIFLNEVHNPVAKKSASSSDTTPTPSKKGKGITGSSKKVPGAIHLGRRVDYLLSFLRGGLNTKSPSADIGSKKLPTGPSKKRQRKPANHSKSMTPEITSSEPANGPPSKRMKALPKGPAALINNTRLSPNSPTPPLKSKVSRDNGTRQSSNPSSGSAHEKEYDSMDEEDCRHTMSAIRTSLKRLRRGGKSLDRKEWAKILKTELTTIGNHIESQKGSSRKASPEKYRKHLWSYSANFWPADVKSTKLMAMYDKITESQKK

Compound	Percent Effect [1] [%]	Percent Effect [2] [%]	Percent Effect [3] [%]	Percent Effect [4] [%]	Percent Effect (Trypanosoma cruzi) [%]	Percent Effect ([5]; 30 µM) [%]	Percent Effect ([5]; 33.3 µM) [%]	Percent Effect [6] [%]	Percent Effect (Homo sapiens) [%]	Percent Effect [7] [%]	Percent Effect [8] [%]	Percent Effect [9] [%]	PXC50 ([10]; BOTTOM -1.512370452, HILLSLOPE 1.01203919, MAX_EFFECT 54.40140845, TOP 92.97919978)	PXC50 ([10]; BOTTOM -1.802135636, HILLSLOPE 1.091019119, MAX_EFFECT 56.05700713, TOP 88.72898538)
Cc1ccc(CNCc2nnc3n2CC(C(F)(F)F)CC3)cc1 (stereo unspecified)	-0.646	18.9	-2.64	4.4	3.23	-11.3	-3.23	8.5	11.6	5.38	13.6	-11.9		
COc1cc(C(=O)N(CCC#N)Cc2ccccn2)cc(OC)c1C	-4.24	-2.67	-4.3	14.4	7.89	2.7	-1.04	0.523	6.76	-0.546	3.7	-3.63		
CN(CC1CC1)c1ccc2ccc(C(=O)NCCN3CCOCC3)cn12	0.0454	6.49		-2.21	2.06		2.28	0.944	29.3	34.8	15	-2.15	4.18	4.23
